Inconclusive results are not listed. Calls of active or inactive are those of the source. Unless noted, calls come from the whole dose curve; as a rule, active = well fitted curve in the direction sought with a large enough effect; inconclusive = small, poorly fitted or top-dose-only effect, or another doubt; inactive = no such curve, though single readings can be large; an effect the other way counts as inactive or inconclusive.

Assay [1] can be described thus: qHTS for Inhibitors of Plasmodium falciparum (GB4) proliferation (AID 504315). Note: nearly all actives have a fitted effect of over 50% in size. Note: potency is the fitted concentration of half-maximal effect. Particulars: P. falciparum GB4 in erythrocytes, SYBR Green DNA, 72 h; series mostly up to 6.7 µM. In short, it runs like this:
(§1)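 Erythrocytes infected with P. falciparum line (0.3% parasitemia, 2.5% hematocrit final) incubated with compounds 72 h at 37 °C, 5% CO2; SYBR Green lysis buffer added, fluorescence read next day. Normalized to 0.29 uM artemisinin and DMSO.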

The nature of assay [2]: qHTS for Inhibitors of Plasmodium falciparum (HB3) proliferation (AID 504318). Note: nearly all actives have a fitted effect of over 60% in size. To be noted: P. falciparum HB3 in erythrocytes, SYBR Green DNA, 72 h; series mostly up to 7.21 µM. In a few lines: as §1
The nature of assay [3]: qHTS for Inhibitors of Plasmodium falciparum (CP250) proliferation (AID 504320). To be noted: P. falciparum CP250 in erythrocytes, SYBR Green DNA, 72 h; series mostly up to 6.7 µM. In a few lines: as §1
Assay [4] concerns the target Atrial natriuretic peptide receptor 1 (Homo sapiens) (UniProt P16066). Kind of assay: Natriuretic polypeptide receptor (hNpr1) antagonism - Pilot CMLD screen (AID 1347052; calls by dose curve;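 note: cGMP level read as GloSensor luciferase luminescence after agonist stimulation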; note: potency is the fitted concentration of half-maximal effect). To be noted: HEK293 hNpr1 GloSensor cGMP luminescence, ANP-stimulated; series mostly up to 9.22 µM.
Assay [5] can be described thus: qHTS for Inhibitors of Plasmodium falciparum (7G8) proliferation (AID 504316). Note: potency is the fitted concentration of half-maximal effect; nearly all actives have a fitted effect of over 65% in size. Particulars: P. falciparum 7G8 in erythrocytes, SYBR Green DNA, 72 h; series mostly up to 6.7 µM. In short, it runs like this:
as §1

Sequence of Atrial natriuretic peptide receptor 1 (Homo sapiens) (P16066 whole entry, looked up): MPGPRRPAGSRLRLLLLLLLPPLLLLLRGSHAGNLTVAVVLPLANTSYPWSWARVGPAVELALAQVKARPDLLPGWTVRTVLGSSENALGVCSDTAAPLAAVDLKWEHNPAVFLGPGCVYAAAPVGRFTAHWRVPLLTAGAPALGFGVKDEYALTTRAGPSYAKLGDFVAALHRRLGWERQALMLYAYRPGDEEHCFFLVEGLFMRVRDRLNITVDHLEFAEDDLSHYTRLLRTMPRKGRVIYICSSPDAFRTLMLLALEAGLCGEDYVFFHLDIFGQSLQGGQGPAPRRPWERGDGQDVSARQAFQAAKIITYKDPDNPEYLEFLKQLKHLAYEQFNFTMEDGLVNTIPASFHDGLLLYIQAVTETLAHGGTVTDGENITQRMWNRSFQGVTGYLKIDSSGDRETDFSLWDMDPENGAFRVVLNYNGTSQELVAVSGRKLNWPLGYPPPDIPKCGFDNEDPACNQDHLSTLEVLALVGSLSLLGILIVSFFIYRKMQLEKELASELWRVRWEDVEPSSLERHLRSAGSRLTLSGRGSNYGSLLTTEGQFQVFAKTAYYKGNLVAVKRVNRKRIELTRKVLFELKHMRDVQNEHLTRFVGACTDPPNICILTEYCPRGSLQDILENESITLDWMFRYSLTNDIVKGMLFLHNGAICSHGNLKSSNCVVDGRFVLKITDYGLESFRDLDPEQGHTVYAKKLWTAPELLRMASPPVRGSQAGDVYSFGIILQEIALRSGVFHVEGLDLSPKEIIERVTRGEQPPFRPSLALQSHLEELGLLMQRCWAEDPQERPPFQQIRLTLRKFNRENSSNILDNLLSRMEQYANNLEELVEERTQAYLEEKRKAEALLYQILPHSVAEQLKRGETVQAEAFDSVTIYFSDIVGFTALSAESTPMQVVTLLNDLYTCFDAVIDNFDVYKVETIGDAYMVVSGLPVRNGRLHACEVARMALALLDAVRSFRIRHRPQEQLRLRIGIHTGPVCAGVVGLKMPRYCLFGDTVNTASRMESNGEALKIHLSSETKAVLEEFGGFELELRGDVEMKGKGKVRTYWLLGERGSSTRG

Consider `COc1cccc([C@@H]2Oc3ccc(Br)cc3C(=O)[C@@H]2O)c1`, for which the Potency result in assay [1], in assay [2], in assay [3] and in assay [4] was “inactive” throughout.

For the compound `COc1cccc([C@@H]2Oc3ccc(OC)cc3C(=O)[C@@H]2OC(=O)Nc2cc(OC)c(OC)c(OC)c2)c1`, the Potency entry in assay [1], in assay [2], in assay [3] and in assay [4] was “inactive” throughout.

As to `O=C1[C@H]2[C@@H]3[C@@H](O)[C@H](O)CC(=NOCc4ccccc4)[C@@H]3CC[C@H]2C(=O)N1Cc1ccc2c(c1)OCO2`, the Potency entry in assay [1], in assay [2], in assay [3] and in assay [4] was “inactive” throughout.

On to `C=C(C)C[C@@]1(c2ccccc2)Oc2ccccc2C2=NCCN=C21`, for which the Potency result in assay [1], in assay [3] and in assay [4] was “inactive” in each case.

As to `CC1=CC[C@@H](C)O[C@@]2(C1)C(=O)N(Cc1ccc(F)cc1)c1ccccc12`, the Potency entry in assay [1], in assay [3] and in assay [4] was “inactive” in each case.

For the compound `COC(=O)CCC(=O)OC1(C)C(=O)C=C2C=C(C3CC3)OC=C2C1=O` (stereo not drawn), the Potency entry in assay [1], in assay [2], in assay [3] and in assay [4] was “inactive” each time.

For the compound `CC(C)OC(=O)[C@@H]1CC[C@H](C)[C@@H](CCC[C@@H]2CC=C[C@H](CC#N)O2)O1`, the Potency entry in assay [1], in assay [2], in assay [3] and in assay [4] was “inactive” in each case.

As to `CCOC(=O)CCN1C(=O)[C@@H]2[C@H]3[C@H](O)[C@H](O)CC(=NOCc4ccccc4)[C@@H]3CC[C@H]2C1=O`, the Potency result in assay [1], in assay [3] and in assay [4] was “inactive” each time.

For `CCCC[C@]12Cc3cc(C#N)ccc3[C@H](O1)c1c(cc(C)n(-c3ccccc3)c1=O)O2`, the Potency entry in assay [1], in assay [3] and in assay [4] was “inactive” in each case.

`C[C@@H]1CC[C@H]2C(=O)N(Cc3ccccc3)C[C@H](O)CN2[C@@H]1c1ccc(Br)cc1`: the Potency was 1690 nM (active) in assay [1] and 2990 nM (active) in assay [4]. The Potency result in assay [3] was “inactive”.

`COc1ccc(O[C@H]2C=C[C@@H](c3ccccc3)O[C@H]2CON=C[C@@H](C)[C@H](OCc2ccccc2)C(C)C)cc1`: the Potency result in assay [1], in assay [3] and in assay [4] was “inactive” throughout.

`COc1ccc2c(c1)O[C@@H](c1cccc(C(F)(F)F)c1)[C@H](OC(=O)Nc1cc(OC)c(OC)c(OC)c1)C2=O`: the Potency result in assay [1], in assay [3] and in assay [4] was “inactive” throughout.

On to `CC12C=C(C=Cc3ccc(F)cc3)C(C)(C1)C(c1ccc(F)cc1)CC2=O` (stereo not drawn), for which the Potency entry in assay [1], in assay [3] and in assay [4] was “inactive” throughout.

`COC(=O)[C@@H]1CC23C(=NC(c4ccc([N+](=O)[O-])cc4)=C(C(F)(F)F)[C@@H]2N(C)c2ccccc23)N1C(C)=O` (stereo partly drawn): the Potency result in assay [1], in assay [3] and in assay [4] was “inactive” in each case.

Consider `COc1ccc(O[C@H]2C=C[C@@H](c3ccccc3)O[C@H]2COC(=O)CCC(C)=NO[C@H](C)c2cn([C@@H]3COC[C@@H]3O)nn2)cc1`, for which the Potency entry in assay [1], in assay [3] and in assay [4] was “inactive” throughout.

As to `COc1cc([C@@H](NC(=O)C(F)(F)F)C2CCCCC=C2c2ccccc2)cc(OC)c1OC` (stereo partly drawn), the Potency result in assay [1], in assay [3] and in assay [4] was “inactive” in each case.

As for `C[C@H]1C=CCC(=O)NCc2cccc(c2)CNC(=O)N[C@@H]1c1ccccc1`, the Potency entry in assay [1], in assay [3] and in assay [4] was “inactive” in each case.

As to `COC1=C[C@@H](C(=O)N[C@H]2CCCC[C@H]2NC(C)=O)[C@]2(C)Cc3ccccc3[C@H]2CC1=O`, the Potency entry in assay [1], in assay [3] and in assay [4] was “inactive” throughout.

As to `CC(CCN1CCCc2nc(C)c(C)cc21)=NOC[C@@H](O)COCc1ccco1`, the Potency result in assay [1], in assay [3] and in assay [4] was “inactive” each time.

On to `O=C1[C@@H]2[C@H]3[C@H](O)[C@H](O)CC(=NOC[C@@H](O)COCc4ccco4)[C@@H]3CC[C@H]2C(=O)N1Cc1ccccc1`, for which the Potency result in assay [1], in assay [3] and in assay [4] was “inactive” in each case.

Regarding `COc1cccc([C@@H]2NC(=O)CC=C[C@H](C)[C@H](c3cccc(OC)c3)NC(=O)CC=C[C@H]2C)c1`, the Potency entry in assay [1], in assay [3] and in assay [4] was “inactive” throughout.

Turning to `CCCCn1c(C)cc2c(c1=O)[C@H]1O[C@](CCCCN3C(=O)c4ccccc4C3=O)(Cc3ccccc31)O2`, the Potency in assay [5] was 1690 nM (active). The Potency entry in assay [4] was “inactive”.

Take `COc1ccc(N2C=C3C(=O)C(C)(OC(=O)C4CCCC4)C(=O)C=C3C=C2c2ccsc2)cc1` (stereo not drawn): the Potency entry in assay [1], in assay [3] and in assay [4] was “inactive” in each case.

Turning to `CC1=C[C@@H](COCc2ccccc2)O[C@@]2(C1)C(=O)Nc1cccc(Br)c12`, the Potency result in assay [1], in assay [3] and in assay [4] was “inactive” in each case.

For the compound `CCCCCCCc1cc2ccccc2c2c(C=O)c(CCCC)c(C(=O)OC)n12`, the Potency result in assay [1], in assay [3] and in assay [4] was “inactive” in each case.

Take `C[C@@H](c1ccccc1)N1C(=O)[C@@H]2[C@H]3[C@H](O)[C@H](O)CC(=NOC[C@@H](O)COCc4ccco4)[C@H]3CC[C@H]2C1=O`: the Potency entry in assay [1], in assay [3] and in assay [4] was “inactive” throughout.

For the compound `CC(C)=CCCC(C)=CCN1C(=O)[C@@]2(CC(C)=C[C@@H](COCc3ccccc3)O2)c2ccccc21`, the Potency result in assay [1], in assay [3] and in assay [4] was “inactive” each time.

In the case of `COC(=O)C1=C(C)N(CCc2cc(OC)c(OC)c(OC)c2)C(=O)NC1c1ccc(Br)cc1` (stereo not drawn), the Potency result in assay [1], in assay [3] and in assay [4] was “inactive” throughout.

Source of the values: PubChem BioAssay (NCATS).
